# Results published in ChEMBL document CHEMBL1961873, “Compounds: GSK PKIS; Assays: Nanosyn kinase panel” (2012).
# Several values for one entry are separate records, joined by “and”; a condition that tells them apart may be missing. Equal values may be shown once.
# Tests used:
# [1] = molecular target: Ribosomal protein S6 kinase alpha-6 (Homo sapiens) (UniProt Q9UK32); settings: at 1 µM;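 note: each value is a mean inhibition of RSK4 from a GSK PKIS panel screen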
# [2] = molecular target: T1, Serine/threonine-protein kinase Sgk1 (Homo sapiens) (UniProt O00141); settings: at 0.1 µM
# T1 sequence (whole entry): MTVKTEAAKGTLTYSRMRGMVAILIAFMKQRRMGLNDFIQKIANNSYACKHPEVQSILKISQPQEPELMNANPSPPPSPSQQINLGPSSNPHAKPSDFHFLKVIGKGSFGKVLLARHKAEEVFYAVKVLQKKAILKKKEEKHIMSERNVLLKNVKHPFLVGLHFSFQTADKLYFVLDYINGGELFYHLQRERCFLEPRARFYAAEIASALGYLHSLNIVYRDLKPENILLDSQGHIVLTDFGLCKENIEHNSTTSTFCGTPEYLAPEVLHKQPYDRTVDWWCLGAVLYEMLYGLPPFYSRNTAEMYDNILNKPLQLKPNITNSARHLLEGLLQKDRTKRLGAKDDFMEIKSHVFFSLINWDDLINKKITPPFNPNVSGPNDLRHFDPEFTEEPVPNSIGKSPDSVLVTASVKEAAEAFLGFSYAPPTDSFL
# [3] = molecular target: T1, Serine/threonine-protein kinase Sgk1 (Homo sapiens); settings: at 1 µM
# [4] = molecular target: T2, Serine/threonine-protein kinase Sgk2 (Homo sapiens) (UniProt Q9HBY8); settings: at 0.1 µM
# T2 sequence (whole entry): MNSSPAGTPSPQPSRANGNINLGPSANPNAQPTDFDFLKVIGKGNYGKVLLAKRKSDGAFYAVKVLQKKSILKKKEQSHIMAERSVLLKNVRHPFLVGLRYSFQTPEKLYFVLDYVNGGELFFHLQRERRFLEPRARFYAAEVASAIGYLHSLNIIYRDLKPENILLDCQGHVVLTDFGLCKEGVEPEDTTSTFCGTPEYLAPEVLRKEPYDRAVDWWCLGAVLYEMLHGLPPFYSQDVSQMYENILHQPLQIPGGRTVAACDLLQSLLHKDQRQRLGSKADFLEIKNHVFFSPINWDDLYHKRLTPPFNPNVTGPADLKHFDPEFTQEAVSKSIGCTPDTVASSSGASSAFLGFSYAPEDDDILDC
# [5] = molecular target: T2, Serine/threonine-protein kinase Sgk2 (Homo sapiens); settings: at 1 µM
# [6] = molecular target: T3, Serine/threonine-protein kinase Sgk3 (Homo sapiens) (UniProt Q96BR1); settings: at 0.1 µM
# T3 sequence (whole entry): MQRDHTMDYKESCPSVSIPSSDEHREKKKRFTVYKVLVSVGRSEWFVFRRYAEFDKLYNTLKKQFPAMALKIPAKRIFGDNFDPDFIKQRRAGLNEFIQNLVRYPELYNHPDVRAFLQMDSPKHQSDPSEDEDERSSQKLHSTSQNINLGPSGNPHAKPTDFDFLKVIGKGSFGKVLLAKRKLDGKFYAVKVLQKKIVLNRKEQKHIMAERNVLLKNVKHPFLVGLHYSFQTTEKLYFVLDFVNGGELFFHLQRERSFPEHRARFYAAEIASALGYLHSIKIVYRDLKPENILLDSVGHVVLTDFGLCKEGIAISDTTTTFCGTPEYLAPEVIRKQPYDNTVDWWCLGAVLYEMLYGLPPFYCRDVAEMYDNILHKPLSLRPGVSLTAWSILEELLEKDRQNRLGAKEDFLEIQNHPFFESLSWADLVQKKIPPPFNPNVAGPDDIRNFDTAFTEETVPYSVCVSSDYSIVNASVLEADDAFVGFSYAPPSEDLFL
# [7] = molecular target: T3, Serine/threonine-protein kinase Sgk3 (Homo sapiens); settings: at 1 µM
# [8] = molecular target: 5'-AMP-activated protein kinase catalytic subunit alpha-1 (Homo sapiens) (UniProt Q13131); settings: at 0.1 µM
# 5'-AMP-activated protein kinase catalytic subunit alpha-1 (Homo sapiens), sequence (Q13131 whole entry, looked up): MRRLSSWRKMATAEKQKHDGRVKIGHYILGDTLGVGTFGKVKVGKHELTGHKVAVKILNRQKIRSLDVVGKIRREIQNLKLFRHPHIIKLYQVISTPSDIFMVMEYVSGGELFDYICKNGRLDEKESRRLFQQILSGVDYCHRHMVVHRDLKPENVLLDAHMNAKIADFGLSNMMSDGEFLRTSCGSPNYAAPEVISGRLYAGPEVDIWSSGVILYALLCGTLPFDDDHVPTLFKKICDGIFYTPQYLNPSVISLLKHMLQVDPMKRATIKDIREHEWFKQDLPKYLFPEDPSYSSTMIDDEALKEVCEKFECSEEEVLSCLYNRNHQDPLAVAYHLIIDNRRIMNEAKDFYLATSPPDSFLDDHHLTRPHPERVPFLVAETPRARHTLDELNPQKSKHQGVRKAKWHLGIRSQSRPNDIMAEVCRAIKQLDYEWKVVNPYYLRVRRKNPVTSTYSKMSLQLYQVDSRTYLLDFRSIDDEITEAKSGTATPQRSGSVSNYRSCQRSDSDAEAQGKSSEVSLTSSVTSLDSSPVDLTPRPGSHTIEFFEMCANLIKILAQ
# [9] = molecular target: 5'-AMP-activated protein kinase catalytic subunit alpha-1 (Homo sapiens) (UniProt Q13131); settings: at 1 µM
# [10] = molecular target: 5'-AMP-activated protein kinase catalytic subunit alpha-2 (Homo sapiens) (UniProt P54646); settings: at 0.1 µM;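 note: mean inhibition measured on the AMPK complex of alpha2, beta1 and gamma1 subunits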
# 5'-AMP-activated protein kinase catalytic subunit alpha-2 (Homo sapiens), sequence (P54646 whole entry, looked up): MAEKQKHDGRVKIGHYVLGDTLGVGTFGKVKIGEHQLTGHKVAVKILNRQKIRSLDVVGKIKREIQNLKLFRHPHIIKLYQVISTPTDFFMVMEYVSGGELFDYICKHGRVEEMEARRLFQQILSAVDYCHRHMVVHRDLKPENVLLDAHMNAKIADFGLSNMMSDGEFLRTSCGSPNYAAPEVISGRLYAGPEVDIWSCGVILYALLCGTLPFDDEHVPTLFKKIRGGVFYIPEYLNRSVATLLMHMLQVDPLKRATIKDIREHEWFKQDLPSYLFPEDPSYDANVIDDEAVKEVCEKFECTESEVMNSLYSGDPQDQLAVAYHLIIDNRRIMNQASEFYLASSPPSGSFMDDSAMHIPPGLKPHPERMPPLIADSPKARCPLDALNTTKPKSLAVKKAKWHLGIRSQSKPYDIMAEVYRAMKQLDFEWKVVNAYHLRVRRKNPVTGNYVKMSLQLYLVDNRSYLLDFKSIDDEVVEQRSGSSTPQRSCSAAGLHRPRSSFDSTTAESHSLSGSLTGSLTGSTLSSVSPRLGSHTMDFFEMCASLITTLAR
# Ribosomal protein S6 kinase alpha-6 (Homo sapiens), sequence (Q9UK32 whole entry): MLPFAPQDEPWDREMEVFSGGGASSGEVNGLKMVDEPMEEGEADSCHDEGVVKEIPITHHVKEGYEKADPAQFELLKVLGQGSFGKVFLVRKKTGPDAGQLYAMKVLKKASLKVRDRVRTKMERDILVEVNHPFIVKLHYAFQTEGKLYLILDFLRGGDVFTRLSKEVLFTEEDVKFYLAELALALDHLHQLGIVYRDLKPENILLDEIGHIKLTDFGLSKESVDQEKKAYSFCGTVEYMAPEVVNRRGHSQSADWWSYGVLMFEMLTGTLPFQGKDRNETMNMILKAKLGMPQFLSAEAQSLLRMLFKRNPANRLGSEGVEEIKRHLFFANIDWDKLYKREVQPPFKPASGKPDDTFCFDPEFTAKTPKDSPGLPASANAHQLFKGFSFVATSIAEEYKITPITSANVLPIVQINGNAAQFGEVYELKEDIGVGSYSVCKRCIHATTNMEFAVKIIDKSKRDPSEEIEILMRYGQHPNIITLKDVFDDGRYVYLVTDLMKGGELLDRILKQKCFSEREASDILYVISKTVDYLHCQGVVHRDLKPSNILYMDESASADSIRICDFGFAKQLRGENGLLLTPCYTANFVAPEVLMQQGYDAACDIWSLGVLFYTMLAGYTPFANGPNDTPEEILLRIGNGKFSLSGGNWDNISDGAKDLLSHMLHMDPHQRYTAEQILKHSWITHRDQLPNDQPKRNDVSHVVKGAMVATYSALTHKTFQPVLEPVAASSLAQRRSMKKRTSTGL
SMILES,inhibition [1],inhibition [2],inhibition [3],inhibition [4],inhibition [5],inhibition [6],inhibition [7],inhibition [8],inhibition [9],inhibition [10]
O=C1Nc2ccccc2/C1=C1\CCc2cc(O)ccc21,37.6%,6.47%,19.2%,2.24%,10.2%,2.61%,5.81%,5.27%,13.4%,5.22%
COc1ccc(-c2nn3ncccc3c2-c2ccnc(Nc3ccc(F)c(F)c3)n2)cc1,1.98%,3.06%,9.35%,5.4%,7.74%,5.09%,6.1%,5.22%,9.36%,2.91%
Cc1nnc(-c2cccc(-c3ccc(C(=O)NCC4CC4)cc3)c2)o1,2.8%,4.47%,10.8%,2.96%,7.09%,3.56%,7.89%,5.16%,6.56%,0.86%
Nc1ncnc2occ(-c3ccc(NC(=O)Nc4cc(C(F)(F)F)ccc4F)cc3)c12,9.97% and 5.9%,1.7% and 0.49%,3.4% and 1.19%,-0.51% and 1.78%,2.34% and 2.65%,1.18% and 0.24%,1.67% and -1.01%,2.02% and -1.41%,1.94% and -0.8%,-0.22% and 3.36%
CCN1CCC(C(=O)Nc2n[nH]c3nnc(-c4cccc(F)c4F)cc23)CC1,0.55%,0.58%,1.25%,2.32%,0.65%,-1.34%,1.23%,0.5%,2.46%,1.01%
CS(=O)(=O)CCNCc1ccc(-c2ccc3ncnc(Nc4ccc(OCc5cccc(C(F)(F)F)c5)cc4)c3c2)o1,1.68%,2.43%,1.63%,4.41%,2.6%,3.89%,2.45%,1.06%,5.76%,6.24%
COc1cc2c(cc1Nc1nc(Nc3cccc(F)c3C(N)=O)c3cc[nH]c3n1)N(C(=O)CN1CCN(C(C)C)CC1)CC2,11.7%,-0.48%,1.29%,1.96%,0.58%,0.73%,0.46%,1.45%,3.93%,5.43%
COc1ccc(Nc2ncc(-c3ccccc3)o2)cc1OC,3.67%,1.25%,9.75%,1.33%,-0.37%,0.7%,-1.61%,0.83%,5.29%,-0.43%
CCn1c(-c2nonc2N)nc2cncc(C(=O)NCCNC)c21,37.3%,3.75%,18.1%,2.29%,17.7%,21.3%,66.2%,3.01%,8.23%,2.58%
COc1cccc(-n2ncc3c(N/N=C/c4ccc(C(=O)NCCN(C)C)cc4)ncnc32)c1,6.67%,8.85%,47.9%,6.05%,40.1%,3.22%,3.92%,3.69%,12.3%,2.3%
CCCNc1cccc(-n2ncc3c(N/N=C/c4ccncc4)ncnc32)c1,3.54%,2.34%,13.6%,2.41%,10.9%,3.53%,5.07%,1.8%,3.53%,-1.29%
CNC(=O)c1ncccc1Nc1nc(Nc2cc3c(cc2OC)CCCN3C(=O)CN(C)C)nc2[nH]ccc12,19.7%,2.04%,2.57%,0.57%,1.29%,4.05%,4.49%,5.47%,6.88%,3.31%
Fc1ccc(Nc2nccc(-c3c(-c4ccc(C(F)(F)F)cc4)nn4ncccc34)n2)cc1F,0.66%,2.17%,2.25%,0.8%,-0.85%,2.84%,1.5%,1.79%,0.39%,1.16%
CC(C)c1ccc(-c2cc(-c3c[nH]nc3-c3ccccn3)ccn2)cc1,-0.11%,1.94%,0.95%,3.97%,3.85%,0.19%,-1.62%,-0.34%,-1.2%,0.19%
CNC(=O)c1cncc(/C=C/c2ccccc2C)c1,0.63%,3.1%,5.48%,2.67%,0.66%,1.58%,4.02%,3.16%,7.91%,2.05%
